Measured values published in the supplement of paper PMC6279402.
Where a name gives a salt, the structure may show the parent alone. ± gives the standard deviation of the averaged measurements.

Test system: A549
Test: relative viability (normalised to negative control = 1, bortezomib = 0) (fraction); higher = less cytotoxic
Conditions: inflammatory serum-free RHB-A with cytokines + LPS, 5 d + 24 h CellTiter-Blue
[1] = compound 30 nM, GSK126 pretreatment: 5 uM GSK126
[2] = compound 30 nM, GSK126 pretreatment: none (vehicle)
[3] = compound 300 nM, GSK126 pretreatment: 5 uM GSK126
[4] = compound 300 nM, GSK126 pretreatment: none (vehicle)

| Structure (SMILES) | relative viability [1] | relative viability [2] | relative viability [3] | relative viability [4] |
| --- | --- | --- | --- | --- |
| O=C(O)C1(C(=O)O)CCC1.[NH2-].[NH2-].[Pt+2] [Carboplatin] | 0.75 ± 0.042 | 0.748 ± 0.059 | 0.742 ± 0.048 | 0.812 ± 0.0056 |
| Cc1ccc(C(=O)Nc2cccc(C(F)(F)F)c2)cc1Nc1nc(-c2cccnc2)nc2c1cnn2C | 0.992 ± 0.12 | 0.959 ± 0.17 | 1.01 ± 0.13 | 1.06 ± 0.15 |
| COc1cccc2c1C(=O)c1c(O)c3c(c(O)c1C2=O)C[C@@](O)(C(=O)CO)C[C@@H]3O[C@H]1C[C@H](N)[C@H](O)[C@H](C)O1 [Doxorubicin hydrochloride; 4'-Epiadriamycin; Doxorubicin HCl] | 0.967 ± 0.022 | 0.9737 ± 0.0065 | 0.454 ± 0.027 | 0.463 ± 0.075 |
| COc1cc2nccc(Oc3ccc(NC(=O)C4(C(=O)Nc5ccc(F)cc5)CC4)cc3)c2cc1OC [XL184; Cabozantinib] | 0.903 ± 0.061 | 0.875 ± 0.12 | 0.986 ± 0.043 | 0.974 ± 0.014 |
| Cc1cc(C(C)Nc2ccccc2)c2nc(N3CCOCC3)cc(=O)n2c1 (stereo not drawn) | 0.763 ± 0.083 | 0.782 ± 0.067 | 0.737 ± 0.093 | 0.8 ± 0.1 |
| CN1CCN(CCOc2cc(OC3CCOCC3)c3c(Nc4c(Cl)ccc5c4OCO5)ncnc3c2)CC1 [AZD0530(Saracatinib)] | 0.831 ± 0.073 | 0.827 ± 0.071 | 0.746 ± 0.057 | 0.914 ± 0.038 |
| CCOc1cc2ncc(C#N)c(Nc3ccc(OCc4ccccn4)c(Cl)c3)c2cc1NC(=O)/C=C/CN(C)C [Neratinib] | 0.713 ± 0.16 | 0.675 ± 0.14 | 0.196 ± 0.014 | 0.183 ± 0.014 |
| C[C@]12CC[C@@H]3c4ccc(O)cc4C[C@@H](CCCCCCCCC[S+]([O-])CCCC(F)(F)C(F)(F)F)[C@H]3[C@@H]1CC[C@@H]2O (stereo partly drawn) [Fulvestrant] | 0.901 ± 0.098 | 0.836 ± 0.039 | 0.85 ± 0.065 | 0.855 ± 0.024 |
| CO[C@H](C(=O)[C@@H](O)[C@@H](C)O)[C@@H]1Cc2cc3cc(O[C@H]4C[C@@H](O[C@H]5C[C@@H](O)[C@H](O)[C@@H](C)O5)[C@H](O)[C@@H](C)O4)c(C)c(O)c3c(O)c2C(=O)[C@H]1O[C@H]1C[C@@H](O[C@H]2C[C@@H](O[C@H]3C[C@](C)(O)[C@H](O)[C@@H](C)O3)[C@@H](O)[C@@H](C)O2)[C@H](O)[C@@H](C)O1 [Plicamycin] | 0.1 ± 0.012 | 0.183 ± 0.058 | 0.00825 ± 0.00088 | 0.0263 ± 0.0054 |
| CC(C)(C)Cn1c(N)nc2ccc(-c3[nH]c(C(C)(C)C)nc3-c3ccc(F)cc3)nc21 | 1.11 ± 0.14 | 0.933 ± 0.21 | 1.25 ± 0.16 | 1.15 ± 0.18 |
| Cn1nnc2c(C(N)=O)ncn2c1=O [Temozolomide] | 0.831 ± 0.044 | 0.837 ± 0.029 | 0.828 ± 0.067 | 0.943 ± 0.061 |
| CC/C(=C(\c1ccccc1)c1ccc(OCCN(C)C)cc1)c1ccccc1 [Tamoxifen citrate] | 0.967 ± 0.075 | 0.863 ± 0.019 | 0.909 ± 0.13 | 0.972 ± 0.024 |
| COc1cc2c(Oc3ccc(NC(=O)C4(C(=O)Nc5ccc(F)cc5)CC4)cc3F)ccnc2cc1OCCCN1CCOCC1 | 0.797 ± 0.081 | 0.789 ± 0.037 | 0.57 ± 0.1 | 0.573 ± 0.074 |
| CCC1=C[C@@H]2CN(C1)Cc1c([nH]c3ccccc13)[C@@](C(=O)OC)(c1cc3c(cc1OC)N(C)[C@H]1[C@@](O)(C(=O)OC)[C@H](OC(C)=O)[C@]4(CC)C=CCN5CC[C@]31[C@@H]54)C2 [Vinorelbine tartrate] | 0.403 ± 0.049 | 0.444 ± 0.021 | 0.376 ± 0.056 | 0.307 ± 0.025 |
| CC1(COc2ccc3c(c2)ncn3-c2ccc3cccc(N4CCC(N)CC4)c3n2)COC1 | 0.986 ± 0.081 | 0.966 ± 0.12 | 1.3 ± 0.087 | 1.34 ± 0.12 |
| CCN(CC)CCNC(=O)c1c(C)[nH]c(/C=C2\C(=O)Nc3ccc(F)cc32)c1C [Sunitinib; Sunitinib Malate; Sunitinib (free base)] | 0.842 ± 0.03 | 0.832 ± 0.046 | 0.896 ± 0.067 | 0.939 ± 0.097 |
| Cc1ccc(-n2nc(C(C)(C)C)cc2NC(=O)Nc2ccc(OCCN3CCOCC3)c3ccccc23)cc1 | 1.13 ± 0.13 | 0.937 ± 0.18 | 1.32 ± 0.064 | 1.13 ± 0.23 |
| O=c1cc(N2CCOCC2)oc2c(-c3cccc4c3sc3ccccc34)cccc12 | 0.877 ± 0.026 | 0.869 ± 0.057 | 0.922 ± 0.055 | 0.919 ± 0.072 |
| O=NN(CCCl)C(=O)NC1CCCCC1 [Lomustine, CCNU; Lomustine] | 0.967 ± 0.15 | 0.973 ± 0.15 | 1.03 ± 0.11 | 0.976 ± 0.079 |
| N#C/C(=C/c1ccc(O)c(O)c1)C(=O)NCc1ccccc1 [AG-490; Tyrphostin AG 490] | 0.914 ± 0.15 | 0.861 ± 0.1 | 0.879 ± 0.15 | 0.873 ± 0.11 |
| COc1cccc2cc(-c3nc(C4CCC(C(=O)O)CC4)n4ncnc(N)c34)[nH]c12 (stereo not drawn) | 0.815 ± 0.016 | 0.797 ± 0.045 | 0.588 ± 0.07 | 0.718 ± 0.055 |
| Nc1ncnc2c1c(-c1cccc(OCc3ccccc3)c1)cn2C1CC(CN2CCCC2)C1 (stereo not drawn) | 0.733 ± 0.037 | 0.748 ± 0.028 | 0.287 ± 0.021 | 0.333 ± 0.059 |
| O=c1cc(N2CCOCC2)oc2c(-c3ccccc3)cccc12 | 0.773 ± 0.033 | 0.819 ± 0.048 | 0.748 ± 0.15 | 0.835 ± 0.068 |
| C#Cc1cccc(Nc2ncnc3cc(OCCOC)c(OCCOC)cc23)c1 | 0.81 ± 0.083 | 0.823 ± 0.12 | 0.448 ± 0.041 | 0.494 ± 0.031 |
| Cc1cc(Nc2nc(N[C@@H](C)c3ccc(F)cc3)c(C#N)cc2F)n[nH]1 | 1.23 ± 0.055 | 1.16 ± 0.11 | 0.269 ± 0.021 | 0.309 ± 0.027 |
| Nc1nccc(Oc2ccc(NC(=O)c3c[nH]cc(-c4ccc(F)cc4)c3=O)cc2F)c1Cl | 0.87 ± 0.13 | 0.882 ± 0.16 | 1.14 ± 0.15 | 1.12 ± 0.18 |

| Structure (SMILES) | relative viability [1] | relative viability [2] | relative viability [3] | relative viability [4] |
| --- | --- | --- | --- | --- |
| Cc1[nH]nc2ccc(-c3cncc(OC[C@@H](N)Cc4ccccc4)c3)cc12 | 0.871 ± 0.14 | 0.766 ± 0.094 | 0.17 ± 0.011 | 0.273 ± 0.056 |
| Clc1ccc(Nc2nnc(Cc3ccncc3)c3ccccc23)cc1 [Vatalanib] | 0.822 ± 0.036 | 0.791 ± 0.044 | 0.84 ± 0.074 | 0.874 ± 0.05 |
| C=CC(=O)Nc1cccc(Oc2nc(Nc3ccc(N4CCN(C)CC4)cc3)ncc2Cl)c1 | 0.802 ± 0.067 | 0.82 ± 0.095 | 0.132 ± 0.07 | 0.0677 ± 0.014 |
| Cc1ccc(NC(=O)c2ccc(CN3CCN(C)CC3)cc2)cc1Nc1nccc(-c2cccnc2)n1 | 0.902 ± 0.12 | 0.867 ± 0.096 | 0.976 ± 0.13 | 1 ± 0.093 |
| C=CC(=O)Nc1cc2c(Nc3ccc(F)c(Cl)c3)ncnc2cc1OCCCN1CCOCC1 [CI-1033(Canertinib)] | 0.602 ± 0.014 | 0.595 ± 0.017 | 0.483 ± 0.028 | 0.502 ± 0.028 |
| Cc1c(NC(=O)OC[C@@H]2COCCN2)cn2ncnc(Nc3ccc4c(cnn4Cc4cccc(F)c4)c3)c12 | 0.806 ± 0.16 | 0.802 ± 0.081 | 0.56 ± 0.088 | 0.621 ± 0.052 |
| COc1cc(N2CCC(N3CCN(C)CC3)CC2)ccc1Nc1ncc(Cl)c(Nc2ccccc2S(=O)(=O)C(C)C)n1 | 0.545 ± 0.012 | 0.605 ± 0.022 | 0.211 ± 0.019 | 0.259 ± 0.028 |
| Oc1ccc(-c2nc(-c3ccc(F)cc3)c(-c3ccncc3)[nH]2)cc1 | 1.08 ± 0.13 | 0.954 ± 0.13 | 1.36 ± 0.066 | 1.17 ± 0.19 |
| Nc1nc(F)nc2c1ncn2[C@@H]1O[C@H](COP(=O)(O)O)[C@@H](O)[C@@H]1O [Fludarabine; Fludarabine phosphate] | 0.858 ± 0.071 | 0.879 ± 0.098 | 0.891 ± 0.089 | 0.842 ± 0.055 |
| CO[C@H]1C[C@@H]2CC[C@@H](C)[C@@](O)(O2)C(=O)C(=O)N2CCCC[C@H]2C(=O)O[C@H]([C@H](C)C[C@@H]2CC[C@@H](OCCO)[C@H](OC)C2)CC(=O)[C@H](C)/C=C(\C)[C@@H](O)[C@@H](OC)C(=O)[C@H](C)C[C@H](C)/C=C/C=C/C=C/1C [Everolimus; Everolimus(RAD001)] | 0.647 ± 0.072 | 0.615 ± 0.033 | 0.562 ± 0.068 | 0.582 ± 0.063 |
| CCS(=O)(=O)c1cccc(-c2cc(C(=O)NC3CCN(C)CC3)c(C)c3[nH]c4ncc(C)cc4c23)c1 | 0.702 ± 0.12 | 0.72 ± 0.058 | 0.553 ± 0.083 | 0.485 ± 0.031 |
| O=C(CCCCCCC(=O)Nc1ccccc1)NO [Vorinostat; SAHA] | 0.83 ± 0.15 | 0.868 ± 0.073 | 0.891 ± 0.17 | 1 ± 0.19 |
| O=C(NOCC(O)CO)c1cc(Br)c(F)c(F)c1Nc1ccc(I)cc1F (stereo not drawn) | 0.407 ± 0.025 | 0.492 ± 0.087 | 0.193 ± 0.019 | 0.276 ± 0.0045 |
| C=CC(=O)Nc1cccc(Sc2nc(Nc3ccc(N4CCN(C)CC4)cc3)ncc2Cl)c1 | 0.859 ± 0.1 | 0.815 ± 0.085 | 0.475 ± 0.1 | 0.477 ± 0.083 |
| Fc1cc(-c2cccc3ncc(-c4cnn(C5CCNCC5)c4)nc23)cc(F)c1CN1CCOCC1 | 0.927 ± 0.076 | 0.889 ± 0.13 | 1.11 ± 0.12 | 1.05 ± 0.15 |
| c1cncc(CN2CCC(n3ncc4c(N5CCOCC5)nc(-c5ccc6[nH]ccc6c5)nc43)CC2)c1 | 0.861 ± 0.099 | 0.896 ± 0.11 | 0.73 ± 0.14 | 0.761 ± 0.073 |
| O=C(c1ccc(OCCN2CCCCC2)cc1)c1c(-c2ccc(O)cc2)sc2cc(O)ccc12 [Raloxifene HCl; Raloxifene hydrochloride] | 0.955 ± 0.064 | 0.897 ± 0.094 | 0.961 ± 0.043 | 0.987 ± 0.058 |
| C/C=C1\NC(=O)[C@H]2CSSCC/C=C/[C@H](CC(=O)N[C@H](C(C)C)C(=O)N2)OC(=O)[C@H](C(C)C)NC1=O [Depsipeptide] | 0.00208 ± 0.0052 | 0.00595 ± 0.0056 | -0.0034 ± 0.0005 | -0.00514 ± 0.00076 |
| CC[C@H](Nc1ncnc2nc[nH]c12)c1nc2cccc(F)c2c(=O)n1-c1ccccc1 | 0.899 ± 0.11 | 0.876 ± 0.1 | 0.878 ± 0.08 | 0.852 ± 0.035 |
| NC1(Cc2ccc(Cl)cc2)CCN(c2ncnc3[nH]ccc23)CC1 | 0.832 ± 0.029 | 0.844 ± 0.05 | 0.839 ± 0.1 | 0.875 ± 0.023 |
| C=CC(=O)N1CCC[C@@H](n2nc(-c3ccc(Oc4ccccc4)cc3)c3c(N)ncnc32)C1 | 0.769 ± 0.14 | 0.718 ± 0.11 | 0.429 ± 0.02 | 0.41 ± 0.048 |
| Cn1c(Nc2ccc(C(F)(F)F)cc2)nc2cc(Oc3ccnc(-c4ncc(C(F)(F)F)[nH]4)c3)ccc21 | 0.826 ± 0.12 | 0.699 ± 0.17 | 0.427 ± 0.11 | 0.347 ± 0.037 |
| CN(c1ncccc1CNc1nc(Nc2ccc3c(c2)CC(=O)N3)ncc1C(F)(F)F)S(C)(=O)=O | 0.902 ± 0.22 | 0.907 ± 0.16 | 0.907 ± 0.12 | 0.891 ± 0.13 |
| Cc1[nH]c(/C=C2\C(=O)Nc3ccc(S(=O)(=O)N(C)c4cccc(Cl)c4)cc32)c(C)c1C(=O)N1CCN(C)CC1 | 0.89 ± 0.053 | 0.887 ± 0.099 | 1.03 ± 0.01 | 1.03 ± 0.01 |
| C[S+]([O-])c1ccc(-c2nc(-c3ccc(F)cc3)c(-c3ccncc3)[nH]2)cc1 (stereo not drawn) | 1.03 ± 0.22 | 0.902 ± 0.11 | 1.3 ± 0.14 | 1.14 ± 0.13 |
| Cc1cnc(NC(=O)Nc2cc(Br)c(C)cc2OC[C@@H]2CNCCO2)cn1 | 0.539 ± 0.03 | 0.607 ± 0.081 | 0.414 ± 0.05 | 0.338 ± 0.028 |
